# Out of some 13,000 compounds screened, about 3,200 (25%) showed an effect of 50% or more. The list shows a part of the results.
# Test system: P. falciparum stage V gametocytes
# Design: BacTiter-Glo ATP luminescence viability of purified stage V gametocytes in 384-well plates, per cent inhibition versus DMSO
# Conditions: 48 h, 5 µM; inhibitor
row,SMILES,% Inhibition [%]
1,O=C(/C=C/c1ccc(-c2ccccc2)cc1)NCCCCCN1CCC(c2c[nH]c3ccccc23)CC1 [TCMDC-139210],111.8
2,N#Cc1cc(C(=O)c2cc(Br)ccc2O)cn(-c2cc(Cl)cc(Cl)c2)c1=O [TCMDC-125187],-21.05
3,COc1ccc(NC(=O)CSc2nc(-c3ccccc3Cl)ns2)cc1OC [TCMDC-125346],40.34
4,CC(C)N(Cc1cnc(N)c(C#N)n1)c1ccc(Cl)c(Cl)c1 [TCMDC-137676],6.722
5,Cn1cccc1CCNCc1ccc(-c2cccc(-c3nc4ccccc4[nH]3)c2)cc1.O=C(O)C(F)(F)F [TCMDC-132543],2.509
6,Cc1ccc(NC(=O)c2ccc3ncccc3c2)cc1OC1CCN(C(C)C)C1 (centres unmarked) [TCMDC-133739],24.97
7,Brc1cc2c(cc1C=NNc1nc(Nc3ccccc3)nc(Nc3ccccc3)n1)OCO2 [TCMDC-124195],14.96
8,Cc1cccc(Oc2cccc3[nH]nc(N)c23)c1 [TCMDC-131935],-73.01
9,CCOc1cc2ncnc(Nc3ccc(OCc4ccccc4OC)c(OC)c3)c2cc1OCC [TCMDC-131912],-29.04
10,CN(CCC1CCN(C(=O)/C=C/c2ccc(Cl)c(Cl)c2)CC1)C1CCC(c2c[nH]c3ccccc23)CC1 (stereo not drawn) [TCMDC-140107],60.82
11,COc1ccc2[nH]c(C(=O)Nc3cccc(-c4ccc(CN(C)C)cc4)c3)cc2c1 [TCMDC-134283],-4.108
12,Cc1cc(NCCC(=O)NCCOc2ccccc2)nc(NCCc2ccccc2)n1 [TCMDC-134771],71.03
13,C=CCOC(=O)N1CCC(CNCc2cccc(-c3ccc(-c4nc5cc(C(F)(F)F)ccc5[nH]4)cc3)c2)C1.O=C(O)C(F)(F)F (centres unmarked) [TCMDC-133042],-7.537
14,CCCCOc1ccc(C(=O)C(CCC(CNC(C)(C)C)C(=O)c2ccc(OCCCC)cc2)CNC(C)(C)C)cc1 (centres unmarked) [TCMDC-124120],110.6
15,CC(NC(=O)c1ccc(O)c(-c2ccc(Cl)c(Cl)c2)c1)C(=O)NCCN1CCCCC1 (stereo not drawn) [TCMDC-140857],27.12
16,COc1ccc(Cn2c(Nc3cccc(C(F)(F)F)c3)nc3ccc(C(=O)NCCN4CCCC4)cc32)cc1Cl [TCMDC-138531],-30.77
17,CC(=O)Nc1cccc(CNCc2ccc(-c3cnc(N4CCCC(C)(C)C4)nc3)cc2)c1 [TCMDC-133549],-38.45
18,CCO[C@H]1CN[C@H](C#Cc2cc3c(Nc4ccc(OCc5cccc(F)c5)c(Cl)c4)ncnc3s2)C1 [TCMDC-135170],22.02
19,COc1ccc2nccc(C(=O)NC3CCC(CCN4CCc5cc(C#N)ccc5C4)CC3)c2c1 (centres unmarked) [TCMDC-139240],4.839
20,CC(Cc1ccc(NC(=O)[C@H](C)NCCc2cccc(Cl)c2)cc1)NCCc1cccc(Cl)c1 (some centres unmarked) [TCMDC-139830],21.29
21,CCNc1cc(C)nc(Nc2ccc(NS(=O)(=O)c3ccccc3)cc2)n1 [TCMDC-124954],-28.24
22,CN(C)CCCOc1cccc(NC(=O)Nc2ccc(Cl)c(Cl)c2)c1 [TCMDC-139538],-5.244
23,Cc1ccccc1C1CCN(C2CCC(NC(=O)/C=C/c3ccc4c(c3)OC(F)(F)O4)CC2)CC1 (centres unmarked) [TCMDC-133520],-82.53
24,CC(C)N(Cc1ccccc1)C(=O)CN1C(=O)COc2ccc(S(=O)(=O)N3CCCCCC3)cc21 [TCMDC-124755],-21.1

row,SMILES,% Inhibition [%]
1,COc1cc(-c2ccc3c(-c4ccc(C(=O)N5CCN(C)CC5)cc4)[nH]nc3n2)cc(OC)c1OC [TCMDC-124890],40.62
2,O=C(c1cccs1)N1N=C(c2cccs2)CC1c1cccc([N+](=O)[O-])c1 (centres unmarked) [TCMDC-123688],10.72
3,Cc1ccc(NC(=O)c2cccc(N3CCN(c4ccncc4)CC3)c2)cc1F [TCMDC-135124],-11.57
4,CC(C)Nc1cc(C(=O)N[C@@H](Cc2ccccc2)[C@H](O)CNC2CCCCC2)cc(N2CCCCS2(=O)=O)c1 [TCMDC-135203],21.45
5,Cc1ccc(-c2nc(N3CCN(C(=O)c4ccco4)CC3)c3ccc(Cl)cc3n2)cc1 [TCMDC-124781],24.46
6,CCNc1cc(C(=O)N[C@@H](Cc2cccc(F)c2)[C@H](O)CNC(C)CCCC(C)C)cc(N2CCCCS2(=O)=O)c1 (some centres unmarked) [TCMDC-135307],42.64
7,COc1cc(OC)c(OC)cc1CN1CCC2(CC1)CN(Cc1ccc(Cl)c(Cl)c1)C(=O)O2 [TCMDC-132175],23.65
8,COc1ccc(Cl)cc1NC(=O)C(C)N1CCN(S(=O)(=O)c2ccccc2F)CC1 (centres unmarked) [TCMDC-123567],-51.26
9,Cc1nc(-c2cccc(Nc3nccc(NCC(O)c4cccc(C(F)(F)F)c4)n3)c2)cs1 (centres unmarked) [TCMDC-136581],-55.32
10,CCn1c(-c2nonc2N)nc2c(-c3cccc(NC(=O)Nc4ccccc4Cl)c3)ncc(OCCCN)c21 [TCMDC-136192],107.4
11,COc1ccccc1N1CCN(CCCCNC(=O)c2ccc(NC(=O)c3ccc(C(F)(F)F)cc3)cc2)CC1 [TCMDC-138110],-20.18
12,CCN(CC)CCCC(C)Nc1cc(C=Cc2ccc([N+](=O)[O-])cc2)nc2ccc(OC)cc12.O=P(O)(O)O (centres unmarked) [TCMDC-124247],98.87
13,O=C(NCC1CC1)C1CCN(C(c2ccccc2)c2ccc(Cl)c(Cl)c2)CC1 (stereo not drawn) [TCMDC-135515],70.5
14,COc1ccc(CCn2c(=N)c(C(=O)NCc3cccnc3)cc3c(=O)n4cccc(C)c4nc32)cc1 [TCMDC-124470],92
15,CCCOc1ccc(C(F)(F)F)cc1NC(=O)c1nc2nc(C)cc(C)n2n1 [TCMDC-125466],-88.48
16,COc1ccc(N2CCN(CCCCNC(=O)c3ccc(NC(=O)c4ccc(Cl)cc4)cc3)CC2)c(OC)c1 [TCMDC-138121],-18.96
17,Cc1cc(O)c(C(C)C)cc1C1(c2cc(C(C)C)c(O)cc2C)OC(=O)c2ccccc21 [TCMDC-123951],-40.8
18,Cc1cccc2nc(-c3ccc(-c4ccc(CNCc5ccc(S(C)(=O)=O)cc5)cc4)cc3)[nH]c12.O=C(O)C(F)(F)F [TCMDC-132905],55
19,CN(CCCN(C)c1cc(NC(=O)c2cccc(F)c2)ccn1)Cc1cccc(O)c1 [TCMDC-134952],-21.83
20,CN1CCCC(OC(=O)c2ccccc2)C1 (centres unmarked) [TCMDC-125511],3.276
21,CCN(CC)CCN(Cc1ccc(-c2ccc(C(F)(F)F)cc2)cc1)C(=O)Cn1c(CCc2ccc(F)c(F)c2F)nc(=O)c2ccc(F)cc21 [TCMDC-141072],19.94
22,Cc1ccc(S(=O)(=O)N(CCCNCc2cccc(O)c2)c2ccccc2)cc1 [TCMDC-138022],66.9
23,Cc1nc2ccccc2c(=O)n1/N=C/c1ccccc1[N+](=O)[O-] [TCMDC-125512],2.657
